Results on eight molecules are retold here after ChEMBL document CHEMBL1961873, “Compounds: GSK PKIS; Assays: Nanosyn kinase panel” (2012).

SMILES strings stand for the structures.

Assay [1] addresses T1, Tyrosine-protein kinase receptor TYRO3 (Homo sapiens) (UniProt Q06418).
T1 sequence (whole entry): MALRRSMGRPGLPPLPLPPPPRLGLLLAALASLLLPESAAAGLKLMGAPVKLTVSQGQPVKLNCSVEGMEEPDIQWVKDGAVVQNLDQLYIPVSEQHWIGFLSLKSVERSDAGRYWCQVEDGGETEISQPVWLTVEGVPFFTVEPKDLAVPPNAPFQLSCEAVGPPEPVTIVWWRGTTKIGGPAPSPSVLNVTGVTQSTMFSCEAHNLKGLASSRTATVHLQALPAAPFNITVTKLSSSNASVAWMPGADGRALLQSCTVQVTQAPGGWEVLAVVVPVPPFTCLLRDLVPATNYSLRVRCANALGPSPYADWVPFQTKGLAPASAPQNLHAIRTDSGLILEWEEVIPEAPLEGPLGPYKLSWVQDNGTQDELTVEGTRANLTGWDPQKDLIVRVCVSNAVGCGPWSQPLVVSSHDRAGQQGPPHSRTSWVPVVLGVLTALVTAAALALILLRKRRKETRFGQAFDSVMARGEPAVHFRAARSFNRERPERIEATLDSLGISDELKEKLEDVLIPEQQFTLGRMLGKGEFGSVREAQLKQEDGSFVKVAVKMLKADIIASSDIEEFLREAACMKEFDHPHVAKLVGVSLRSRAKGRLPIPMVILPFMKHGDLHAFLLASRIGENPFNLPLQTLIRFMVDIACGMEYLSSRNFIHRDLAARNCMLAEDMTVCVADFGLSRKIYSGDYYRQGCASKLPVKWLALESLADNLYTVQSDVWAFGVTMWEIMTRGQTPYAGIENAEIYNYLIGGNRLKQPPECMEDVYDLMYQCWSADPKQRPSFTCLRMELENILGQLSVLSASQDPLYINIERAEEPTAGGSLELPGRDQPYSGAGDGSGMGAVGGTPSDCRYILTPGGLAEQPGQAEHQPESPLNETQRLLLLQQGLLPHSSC
As to conditions: at 1 µM.

For assay [2], the target named is Tyrosine-protein kinase Yes (Homo sapiens) (UniProt P07947). Conditions: at 0.1 µM.
Assay [3] has the same target. Conditions: at 1 µM.
Assay [4] deals with T2, Tyrosine-protein kinase ZAP-70 (Homo sapiens) (UniProt P43403).
T2 sequence (whole entry): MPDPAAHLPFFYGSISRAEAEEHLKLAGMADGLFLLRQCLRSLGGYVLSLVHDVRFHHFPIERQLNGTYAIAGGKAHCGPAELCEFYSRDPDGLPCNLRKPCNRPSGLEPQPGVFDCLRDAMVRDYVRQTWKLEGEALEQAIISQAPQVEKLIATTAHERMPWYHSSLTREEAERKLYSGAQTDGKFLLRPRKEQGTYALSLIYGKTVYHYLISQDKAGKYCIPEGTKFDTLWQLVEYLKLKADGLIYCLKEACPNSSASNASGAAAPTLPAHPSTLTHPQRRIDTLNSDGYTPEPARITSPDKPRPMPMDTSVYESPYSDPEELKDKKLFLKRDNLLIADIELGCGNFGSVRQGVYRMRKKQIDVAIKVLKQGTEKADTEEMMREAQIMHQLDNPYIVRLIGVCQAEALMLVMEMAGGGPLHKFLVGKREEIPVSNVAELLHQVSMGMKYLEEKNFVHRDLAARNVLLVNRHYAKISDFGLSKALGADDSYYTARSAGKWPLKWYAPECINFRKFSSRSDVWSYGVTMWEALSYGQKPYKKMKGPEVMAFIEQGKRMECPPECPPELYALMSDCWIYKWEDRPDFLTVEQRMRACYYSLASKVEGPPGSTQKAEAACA
As to conditions: at 0.1 µM.

Assay [5] concerns the target T2, Tyrosine-protein kinase ZAP-70 (Homo sapiens). As to conditions: at 1 µM.
Assay [6] addresses Serine/threonine-protein kinase B-raf (Homo sapiens) (UniProt P15056). As to conditions: at 0.1 µM.
Assay [7] shares this target. Conditions: at 1 µM.
Assay [8] concerns Serine/threonine-protein kinase B-raf (Homo sapiens), P15056 [V600E]. As to conditions: at 0.1 µM.
For assay [9] the test system is unchanged. Conditions: at 1 µM.
For assay [10], the target named is RAF proto-oncogene serine/threonine-protein kinase (Homo sapiens) (UniProt P04049). Conditions: at 0.1 µM.
Assay [11] has the same target. As to conditions: at 1 µM.
Assay [12] addresses T3, Interleukin-1 receptor-associated kinase 4 (Homo sapiens) (UniProt Q9NWZ3).
T3 sequence (whole entry): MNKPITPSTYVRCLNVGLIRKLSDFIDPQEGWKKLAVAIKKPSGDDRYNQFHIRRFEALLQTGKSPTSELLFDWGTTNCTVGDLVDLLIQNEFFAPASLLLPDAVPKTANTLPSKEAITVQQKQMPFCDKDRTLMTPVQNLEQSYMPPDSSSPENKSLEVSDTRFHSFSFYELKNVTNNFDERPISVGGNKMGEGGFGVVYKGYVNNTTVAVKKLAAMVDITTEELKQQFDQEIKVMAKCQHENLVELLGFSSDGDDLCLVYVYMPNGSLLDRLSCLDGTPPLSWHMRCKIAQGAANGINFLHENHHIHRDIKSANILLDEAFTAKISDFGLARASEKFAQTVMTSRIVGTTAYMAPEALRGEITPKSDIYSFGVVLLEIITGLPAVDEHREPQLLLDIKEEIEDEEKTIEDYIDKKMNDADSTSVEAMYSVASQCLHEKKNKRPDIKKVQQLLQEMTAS
Conditions: at 0.1 µM.

The target in assay [13] is T3, Interleukin-1 receptor-associated kinase 4 (Homo sapiens). Conditions: at 1 µM.
The target in assay [14] is Leucine-rich repeat serine/threonine-protein kinase 2 (Homo sapiens) (UniProt Q5S007). Conditions: at 0.1 µM.
Assay [15] shares this target. As to conditions: at 1 µM.
For assay [16], the system named is Leucine-rich repeat serine/threonine-protein kinase 2 (Homo sapiens), Q5S007 [G2019S]. As to conditions: at 0.1 µM.
Assay [17] shares this test system. Conditions: at 1 µM.

Leucine-rich repeat serine/threonine-protein kinase 2 (Homo sapiens), sequence (Q5S007 whole entry): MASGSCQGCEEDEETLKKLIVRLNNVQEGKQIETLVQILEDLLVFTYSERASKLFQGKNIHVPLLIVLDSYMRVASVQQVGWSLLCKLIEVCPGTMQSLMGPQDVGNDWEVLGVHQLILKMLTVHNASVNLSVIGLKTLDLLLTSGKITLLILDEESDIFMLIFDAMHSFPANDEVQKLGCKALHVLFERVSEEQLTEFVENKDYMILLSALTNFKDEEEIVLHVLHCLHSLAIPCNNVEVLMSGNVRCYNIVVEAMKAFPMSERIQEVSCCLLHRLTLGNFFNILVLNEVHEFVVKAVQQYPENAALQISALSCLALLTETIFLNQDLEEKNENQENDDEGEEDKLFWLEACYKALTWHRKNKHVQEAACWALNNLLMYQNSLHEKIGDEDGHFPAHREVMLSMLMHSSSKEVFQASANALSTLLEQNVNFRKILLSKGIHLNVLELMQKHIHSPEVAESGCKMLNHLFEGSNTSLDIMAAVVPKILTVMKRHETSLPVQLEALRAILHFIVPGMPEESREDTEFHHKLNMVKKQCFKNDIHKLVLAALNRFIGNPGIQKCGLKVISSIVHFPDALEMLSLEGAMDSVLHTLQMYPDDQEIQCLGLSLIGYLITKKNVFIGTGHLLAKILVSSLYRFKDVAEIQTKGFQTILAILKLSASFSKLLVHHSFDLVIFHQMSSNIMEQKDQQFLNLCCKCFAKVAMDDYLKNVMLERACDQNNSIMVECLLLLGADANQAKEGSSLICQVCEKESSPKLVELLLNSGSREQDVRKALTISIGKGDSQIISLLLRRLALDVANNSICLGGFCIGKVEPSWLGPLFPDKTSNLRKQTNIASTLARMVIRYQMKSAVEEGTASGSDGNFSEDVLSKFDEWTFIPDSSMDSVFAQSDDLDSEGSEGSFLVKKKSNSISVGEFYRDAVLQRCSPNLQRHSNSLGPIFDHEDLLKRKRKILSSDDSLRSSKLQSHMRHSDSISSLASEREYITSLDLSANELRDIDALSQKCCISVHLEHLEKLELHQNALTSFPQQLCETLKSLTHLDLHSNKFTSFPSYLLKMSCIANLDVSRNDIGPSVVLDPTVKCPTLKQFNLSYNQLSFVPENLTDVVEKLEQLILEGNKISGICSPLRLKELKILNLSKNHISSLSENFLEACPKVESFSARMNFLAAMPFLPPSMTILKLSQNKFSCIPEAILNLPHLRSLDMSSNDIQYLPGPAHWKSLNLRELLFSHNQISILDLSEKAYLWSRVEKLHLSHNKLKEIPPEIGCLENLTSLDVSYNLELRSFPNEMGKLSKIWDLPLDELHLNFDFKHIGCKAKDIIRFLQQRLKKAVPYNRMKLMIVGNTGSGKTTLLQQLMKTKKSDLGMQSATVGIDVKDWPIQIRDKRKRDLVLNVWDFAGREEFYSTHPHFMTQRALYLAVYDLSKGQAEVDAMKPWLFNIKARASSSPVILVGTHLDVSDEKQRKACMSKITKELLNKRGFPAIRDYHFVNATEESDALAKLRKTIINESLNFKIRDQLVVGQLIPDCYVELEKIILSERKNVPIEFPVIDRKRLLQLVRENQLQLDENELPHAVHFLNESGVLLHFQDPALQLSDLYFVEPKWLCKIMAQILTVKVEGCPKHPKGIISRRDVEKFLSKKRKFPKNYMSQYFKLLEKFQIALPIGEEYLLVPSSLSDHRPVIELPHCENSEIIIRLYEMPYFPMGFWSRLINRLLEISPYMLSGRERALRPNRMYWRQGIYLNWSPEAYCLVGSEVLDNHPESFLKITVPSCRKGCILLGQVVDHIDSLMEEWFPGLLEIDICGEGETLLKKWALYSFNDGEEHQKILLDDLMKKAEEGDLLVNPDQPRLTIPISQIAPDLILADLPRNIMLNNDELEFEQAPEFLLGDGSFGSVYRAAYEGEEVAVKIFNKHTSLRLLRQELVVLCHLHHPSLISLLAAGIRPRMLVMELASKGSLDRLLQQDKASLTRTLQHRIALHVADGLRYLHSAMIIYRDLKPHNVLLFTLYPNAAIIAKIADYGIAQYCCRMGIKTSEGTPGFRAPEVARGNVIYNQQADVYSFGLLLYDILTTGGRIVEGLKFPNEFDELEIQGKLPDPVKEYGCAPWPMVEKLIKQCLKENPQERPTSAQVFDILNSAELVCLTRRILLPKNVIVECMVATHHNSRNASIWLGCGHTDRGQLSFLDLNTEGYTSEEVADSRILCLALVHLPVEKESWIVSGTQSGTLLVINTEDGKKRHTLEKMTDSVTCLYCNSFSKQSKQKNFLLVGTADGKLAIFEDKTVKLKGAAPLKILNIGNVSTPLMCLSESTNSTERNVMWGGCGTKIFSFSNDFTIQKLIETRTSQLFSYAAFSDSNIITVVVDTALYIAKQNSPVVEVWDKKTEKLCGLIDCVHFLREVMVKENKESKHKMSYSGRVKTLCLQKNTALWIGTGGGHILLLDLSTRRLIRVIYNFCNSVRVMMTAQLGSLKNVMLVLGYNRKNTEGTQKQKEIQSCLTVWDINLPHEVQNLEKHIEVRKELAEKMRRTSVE
Tyrosine-protein kinase Yes (Homo sapiens), sequence (P07947 2-543 limits assumed): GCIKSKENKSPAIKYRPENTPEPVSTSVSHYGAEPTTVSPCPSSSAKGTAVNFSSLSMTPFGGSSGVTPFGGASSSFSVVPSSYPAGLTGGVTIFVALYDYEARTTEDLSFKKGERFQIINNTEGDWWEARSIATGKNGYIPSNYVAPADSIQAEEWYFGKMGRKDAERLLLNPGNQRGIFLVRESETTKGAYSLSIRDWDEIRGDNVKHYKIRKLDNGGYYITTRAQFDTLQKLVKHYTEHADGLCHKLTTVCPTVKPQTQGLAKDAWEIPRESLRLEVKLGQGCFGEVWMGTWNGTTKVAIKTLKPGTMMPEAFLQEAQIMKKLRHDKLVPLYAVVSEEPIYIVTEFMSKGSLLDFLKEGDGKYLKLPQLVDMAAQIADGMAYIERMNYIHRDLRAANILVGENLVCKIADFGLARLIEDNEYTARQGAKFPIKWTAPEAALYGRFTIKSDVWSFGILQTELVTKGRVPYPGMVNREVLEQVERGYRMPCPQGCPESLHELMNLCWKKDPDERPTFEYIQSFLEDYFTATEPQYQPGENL
RAF proto-oncogene serine/threonine-protein kinase (Homo sapiens), sequence (P04049 whole entry): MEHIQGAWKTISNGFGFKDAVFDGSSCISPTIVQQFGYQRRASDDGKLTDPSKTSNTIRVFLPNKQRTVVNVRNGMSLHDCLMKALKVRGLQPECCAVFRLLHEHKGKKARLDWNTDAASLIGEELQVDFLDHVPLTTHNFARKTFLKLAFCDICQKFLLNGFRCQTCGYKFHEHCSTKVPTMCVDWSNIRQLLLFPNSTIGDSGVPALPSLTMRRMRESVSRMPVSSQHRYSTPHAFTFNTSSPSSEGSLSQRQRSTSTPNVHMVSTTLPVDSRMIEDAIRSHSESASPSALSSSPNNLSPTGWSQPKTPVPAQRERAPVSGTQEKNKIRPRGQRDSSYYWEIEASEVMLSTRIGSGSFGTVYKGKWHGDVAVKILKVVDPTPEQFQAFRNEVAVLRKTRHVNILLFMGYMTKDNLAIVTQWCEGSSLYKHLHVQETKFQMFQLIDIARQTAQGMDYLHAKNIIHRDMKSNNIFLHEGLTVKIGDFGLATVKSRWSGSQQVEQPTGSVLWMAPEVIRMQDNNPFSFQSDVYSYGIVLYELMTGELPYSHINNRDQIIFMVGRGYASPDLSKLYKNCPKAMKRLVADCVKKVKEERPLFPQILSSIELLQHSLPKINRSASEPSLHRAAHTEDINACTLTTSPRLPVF
Leucine-rich repeat serine/threonine-protein kinase 2 (Homo sapiens), Q5S007 [G2019S], sequence (Q5S007 whole entry G2019S): as the sequence (Q5S007 whole entry) above, with G2019S counted along it
Serine/threonine-protein kinase B-raf (Homo sapiens), sequence (P15056 whole entry): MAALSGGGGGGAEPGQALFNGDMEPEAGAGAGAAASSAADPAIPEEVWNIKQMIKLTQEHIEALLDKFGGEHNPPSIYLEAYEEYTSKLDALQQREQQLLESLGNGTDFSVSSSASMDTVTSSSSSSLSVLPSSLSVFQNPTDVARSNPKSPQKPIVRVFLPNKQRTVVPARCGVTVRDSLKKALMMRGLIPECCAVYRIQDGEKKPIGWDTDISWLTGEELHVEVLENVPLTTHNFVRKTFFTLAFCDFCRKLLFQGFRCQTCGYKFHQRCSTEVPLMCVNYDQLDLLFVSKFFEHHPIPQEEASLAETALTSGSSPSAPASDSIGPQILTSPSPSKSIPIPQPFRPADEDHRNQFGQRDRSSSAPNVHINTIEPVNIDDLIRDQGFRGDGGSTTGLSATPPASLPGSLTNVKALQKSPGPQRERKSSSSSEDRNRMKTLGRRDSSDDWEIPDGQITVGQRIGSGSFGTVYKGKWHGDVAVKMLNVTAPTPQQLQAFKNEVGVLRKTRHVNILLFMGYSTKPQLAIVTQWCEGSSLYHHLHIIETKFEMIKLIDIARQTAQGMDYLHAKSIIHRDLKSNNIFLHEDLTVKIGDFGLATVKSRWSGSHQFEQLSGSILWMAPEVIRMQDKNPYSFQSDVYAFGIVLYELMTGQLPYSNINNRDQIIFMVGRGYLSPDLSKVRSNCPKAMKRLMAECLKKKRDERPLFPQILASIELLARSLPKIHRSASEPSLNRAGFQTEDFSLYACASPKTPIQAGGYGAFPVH
Serine/threonine-protein kinase B-raf (Homo sapiens), P15056 [V600E], sequence (P15056 whole entry V600E): as the sequence (P15056 whole entry) above, with V600E counted along it

The term inhibition denotes the change of the read-out against control, counted positive when it falls. As for `O=C1NC(=O)C(c2cccc(Cl)c2)=C1Nc1ccc(O)c(Cl)c1`, the inhibition was 0.29% in assay [1]; 2.84% in assay [2]; 2.76% in assay [3]; 1.5% in [4]; 2.74% in [5]; 1.14% in [6]. Moreover, the inhibition was found to be 6% in assay [7]; 0.91% in assay [8]; 7.11% in assay [9]; 0.68% in [10]; 3.11% in assay [11]; 2.97% in assay [12]. Besides, the inhibition in assay [13] stood at 0.96%; in assay [14] it was 4.5%; in assay [15], 18.4%; in assay [16], 4.28%; in assay [17], 30%.

Take `c1cnn2ncc(-c3ccnc(Nc4ccc5c(c4)OCCO5)n3)c2c1`: the inhibition in assay [1] is 25%; in assay [2], 6.25%; in assay [3], 18.3%; in [4], 0.79%; in assay [5] it was 9.39%; in assay [6] it was 9.37%. Also, the inhibition was 33.3% in assay [7]; 8.24% in assay [8]; 31% in assay [9]; -0.29% in [10]; -2.01% in assay [12]; 7.85% in assay [13]. For the same molecule, the inhibition in assay [14] stood at 12.2%; in assay [15], 19.8%; in assay [16] it was 16.6%; in assay [17], 61.4%.

For the molecule `CCn1c(-c2nonc2N)nc2cnc(Oc3cccc(NC(=O)c4ccc(OCCN5CCOCC5)cc4)c3)cc21`, the inhibition in assay [1] was 2.81%; in assay [2], 3.49%; in assay [3], 4.67%; in assay [4], -1.7%; in [5] it was -1.56%; in assay [6], 4.86%. The inhibition in assay [7] is 6.86%; in assay [8] it was 5.41%; in assay [9], 5.71%; in assay [10] it was -0.87%; in [11] it was 6.03%; in assay [12] it was 3.17%. Further, the inhibition worked out at 1.66% in [13]; 0.83% in assay [14]; 9.41% in [15]; 4.44% in [16]; 29.3% in assay [17].

Take `Cc1cccc(-c2n[nH]cc2-c2ccc3ncccc3n2)n1`: the inhibition stood at 1.88% in [1]; 1.95% in assay [2]; 9.98% in assay [3]; 3.21% in assay [4]; 1.47% in assay [5]; 1.47% in [6]. In addition, the inhibition is 1.32% in [7]; 0.26% in assay [8]; 1.23% in [9]; -0.77% in [10]; 1.85% in [12]; 0.21% in assay [13]. Moreover, the inhibition was found to be 1.67% in assay [14], 10.1% in [15], 2.43% in assay [16] and 10.6% in assay [17].

For the molecule `COc1ccc(COc2ccc(Cc3cnc(N)nc3N)cc2OC)cc1`, the inhibition in assay [1] was 0.77%; in assay [2] it was -0.39%; in assay [3] it was -3.3%; in assay [4], 3.08%; in [5], 4.05%; in assay [6], -1.31%. In addition, the inhibition in [7] is -0.42%; in assay [8], -1.07%; in assay [9], 0.7%; in assay [10], 1.84%; in [12], 1.04%; in assay [13], 0.89%. Also, the inhibition in assay [14] worked out at 4.88%; in assay [15] it was 5.38%; in assay [16], 3.29%; in [17] it was 5.32%.

Regarding `Nc1ncnc2occ(-c3ccc(NC(=O)Nc4cc(C(F)(F)F)cc(C(F)(F)F)c4)cc3)c12`, the inhibition in [1] was found to be 29.6%; in assay [2] it was 1.45%; in assay [3] it was 11.7%; in assay [4] it was 2.13%; in assay [6], 3.58%; in assay [7], 7.33%. Also, the inhibition is 2.27% in assay [8]; 7.76% in assay [9]; 4.46% in assay [10]; 3.32% in assay [11]; -4.93% in assay [12]; 1.16% in assay [13]. The inhibition in assay [14] worked out at 9.63%; in assay [15] it was 16.7%; in assay [16] it was 4.56%; in assay [17], 26.1%.

Regarding `Cn1cc(C=C2C(=O)Nc3cccnc32)c2ccccc21`, the inhibition in [1] was determined as 13.2%; in [2], 5.4%; in assay [3] it was 45.1%; in assay [4] it was 1.96%; in [5], 11.5%; in assay [6], 3.28%. The inhibition in assay [7] was 6.52%; in [8] it was 2.79%; in assay [9], 5.11%; in assay [10], -3.3%; in assay [12] it was 6.41%; in [13] it was 5.04%. Besides, the inhibition was 8.55% in assay [14], 20.8% in assay [15], 15% in [16] and 55.4% in assay [17].

Consider `COc1cc2c(cc1Nc1nc(N3CCc4ccccc43)c3cc[nH]c3n1)N(C(=O)CN(C)C)CC2`, for which the inhibition in assay [1] is 1.54%; in assay [2] it was -0.07%; in assay [3], -1.83%; in [4], 1.18%; in [6], 1.69%; in assay [7], 2.22%. Besides, the inhibition in assay [8] was 1.91%; in assay [9], 1.68%; in assay [10] it was -4.52%; in assay [11] it was -4.34%; in assay [12] it was -0.95%; in assay [13], 0.98%. For the same molecule, the inhibition in assay [14] is 17.6%; in assay [15], 19.3%; in [16], 18.2%; in assay [17], 57.1%.
